Values without a mark were called inactive. Results filed as inconclusive are left out. Calls of active or inactive are those of the source. Unless noted, the call rests on the fitted dose curve; in most records, active means well fitted curve in the direction sought with a large enough effect in the repeat runs; inconclusive means weak or mixed curves; inactive means no such curve, though single readings can be large; an effect the other way counts as inactive or inconclusive.

Test [1] is described as follows: qHTS assay for small molecule agonists of the p53 signaling pathway (AID 651631; calls by dose curve; further: nearly all actives have a fitted effect of over 15% in size). The procedure, abridged:
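Fluorescence intensity from cleaved LiveBLAzer B/G substrate (2 h, room temperature) served as the signal. Beforehand, HCT-116 reporter cells bearing p53 response elements were treated 16 h at 37 °C with DMSO-dissolved compounds.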
(In general: Quantitative high-throughput screening tests each substance at several concentrations.)

Test [2] can be described thus: qHTS assay for small molecules that induce genotoxicity in human embryonic kidney cells expressing luciferase-tagged ATAD5 (AID 651632). Further: nearly all actives have a fitted effect of over 15% in size. The method in brief:
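DMSO vehicle served as the control. HEK293T reporter cells, 16 hr at 37C, then 30 min Amplite at room temperature; ATAD5 induction is measured as luciferase activity.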

The nature of test [3]: qHTS assay for small molecule agonists of the p53 signaling pathway - cell viability (AID 651633; calls by dose curve;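 further: p53RE-bla HCT reporter cells with a stable beta-lactamase p53 reporter; series mostly up to about 83 µM; nearly all actives have a fitted effect of over 30% in size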). The method in brief:
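p53RE-bla cells were treated with compound for 16 hours at 37 C. Cytotoxicity was then measured as CellTiter-Glo luminescence after 30 min at room temperature.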

Test [4] in a line: qHTS assay for small molecules that induce genotoxicity in human embryonic kidney cells expressing luciferase-tagged ATAD5 - cell viability (AID 651634; calls by dose curve; further: nearly all actives have a fitted effect of over 25% in size). The method in brief:
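Here HEK293T cells with the ATAD5 luciferase reporter are incubated with test compounds for 15.5 hr, and cytotoxicity is then gauged by measuring protease activity in live cells using fluorescence.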

Test [5] in a line: qHTS assay for small molecule disruptors of the mitochondrial membrane potential (AID 720635). Further: potency means the concentration at half of the fitted maximal effect. The method in brief: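 HepG2 cells exposed to compound 1 hr at 37C, then Mito-MPS dye 30 min. Ratio read of aggregate (540/590 nm) versus monomer (490/535 nm) fluorescence.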
A short description of test [6]: qHTS assay to test for compound auto fluorescence at 590 nm (red) in HepG2 cells (AID 720674). The method in brief: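 HepG2 cells, 2,000 per well in MEM with 10% FBS, attached overnight at 37 C, then got 23 nL compound or DMSO. After 1 hr at 37 C, 5% CO2, red fluorescence was read at 540/590 nm against Rose Bengal sodium as reference.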
Test [7] in a line: qHTS assay to test for compound auto fluorescence at 535 nm (green) in HepG2 cells (AID 720675).
A short description of test [8]: qHTS assay to test for compound auto fluorescence at 460 nm (blue) in HEK293 cells (AID 720678). The procedure, abridged: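 Cells were seeded and left to adhere for 4-5 hr at 37C. Compounds were then pin-transferred. After an overnight incubation at 37C under 5% CO2, intrinsic fluorescence at 405/460 nm was measured and referenced to triamterene.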
A short description of test [9]: qHTS assay to test for compound auto fluorescence at 535 nm (green) in HEK293 cells (AID 720680).
Test [10] can be described thus: qHTS assay to test for compound auto fluorescence at 460 nm (blue) in HEK293 cell free culture (AID 720681). The procedure, abridged: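 Compounds were added to cell-free DMEM with 10% FBS and fluorescence read directly. The blue channel used 405 nm excitation and 460 nm emission, with triamterene as the reference fluorophore.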
Test [11] can be described thus: qHTS assay to test for compound auto fluorescence at 590 nm (red) in HEK293 cell free culture (AID 720683). The method in brief: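 Cell-free wells of DMEM with 10% FBS received compound, and intrinsic fluorescence was read at excitation/emission 540/590 nm. Values expressed as equivalence to Rose Bengal sodium.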
Test [12] in a line: qHTS assay to test for compound auto fluorescence at 590 nm (red) in HepG2 cell free culture (AID 720684). The method in brief:
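Auto fluorescence equivalency versus Rose Bengal sodium, red channel Ex/Em 540/590 nm; compounds in cell-free MEM/10% FBS; DMSO vehicle control.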

Test [13] can be described thus: qHTS assay to test for compound auto fluorescence at 460 nm (blue) in HepG2 cell free culture (AID 720685). The method in brief:
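Cell-free plates of MEM plus 10% FBS received 23 nL compound or DMSO vehicle; blue-channel (405/460 nm) intensity scored against triamterene as reference fluorophore.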

Test [14] is described as follows: qHTS assay to test for compound auto fluorescence at 535 nm (green) in HepG2 cell free culture (AID 720686).
In test [15] the target is Glucocorticoid receptor (Homo sapiens) (UniProt P04150). Kind of test: qHTS assay to identify small molecule agonists of the glucocorticoid receptor (GR) signaling pathway (AID 720691; active means well fitted activation curve with a large enough effect in the signal ratio in the repeat runs, not every such curve was filed as active; the % refers to the signal ratio). The method in brief: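 Compounds in DMSO, alongside positive controls, were added to GR-bla HeLa reporter cells and incubated 18 h at 37 C; GRE-driven beta-lactamase was detected by fluorescence after 2 h with FRET substrate at room temperature.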

The nature of test [16]: qHTS assay for small molecule disruptors of the mitochondrial membrane potential - cell viability (AID 720634; calls by dose curve;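 further: human HepG2 liver cancer cells; series mostly up to about 83 µM; nearly all actives have a fitted effect of over 20% in size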). The procedure, abridged:
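Viability of HepG2 cells is scored from ATP content by luminescence; cells are exposed to compound for 1 hr at 37 C and 5% CO2, then dosed with m-MPI dye before the CellTiter-Glo reagent.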

A short description of test [17]: qHTS assay to test for compound auto fluorescence at 590 nm (red) in HEK293 cells (AID 720679). The method in brief:
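Each well held 2,000 HEK293 cells in medium containing 10% dialyzed FBS. Following 4-5 hr attachment at 37C, 23 nL test compound or DMSO was added; plates sat overnight, and red fluorescence (540/590nm) was recorded.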

Test [18] can be described thus: qHTS assay to test for compound auto fluorescence at 535 nm (green) in HEK293 cell free culture (AID 720682). The method in brief: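 Intrinsic compound fluorescence is measured in culture medium containing 10% FBS, with excitation at 485 nm and detection at 535 nm, referenced to fluorescein.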
The nature of test [19]: qHTS assay to test for compound auto fluorescence at 460 nm (blue) in HepG2 cells (AID 720687). The procedure, abridged: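 HepG2 cells in MEM with 10% FBS, attached overnight at 37 C, were exposed to compound or DMSO for 1 hr at 37 C, 5% CO2. Blue fluorescence was read at 405/460 nm, with triamterene as reference fluorophore.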
Test [20] concerns the target Glucocorticoid receptor (Homo sapiens) (UniProt P04150). Kind of test: qHTS assay to identify small molecule antagonists of the glucocorticoid receptor (GR) signaling pathway (AID 720692; active means well fitted inhibition curve with a large enough effect in the signal ratio in the repeat runs, not every such curve was filed as active; the % refers to the signal ratio). The procedure, abridged:
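In a 1536-well cell format, compounds were added 4 h after seeding GR-bla HeLa cells, together with dexamethasone at 5 nM final; reporter activity was measured by FRET-substrate fluorescence following 18 h at 37 C.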

Glucocorticoid receptor (Homo sapiens), sequence (P04150 whole entry, looked up): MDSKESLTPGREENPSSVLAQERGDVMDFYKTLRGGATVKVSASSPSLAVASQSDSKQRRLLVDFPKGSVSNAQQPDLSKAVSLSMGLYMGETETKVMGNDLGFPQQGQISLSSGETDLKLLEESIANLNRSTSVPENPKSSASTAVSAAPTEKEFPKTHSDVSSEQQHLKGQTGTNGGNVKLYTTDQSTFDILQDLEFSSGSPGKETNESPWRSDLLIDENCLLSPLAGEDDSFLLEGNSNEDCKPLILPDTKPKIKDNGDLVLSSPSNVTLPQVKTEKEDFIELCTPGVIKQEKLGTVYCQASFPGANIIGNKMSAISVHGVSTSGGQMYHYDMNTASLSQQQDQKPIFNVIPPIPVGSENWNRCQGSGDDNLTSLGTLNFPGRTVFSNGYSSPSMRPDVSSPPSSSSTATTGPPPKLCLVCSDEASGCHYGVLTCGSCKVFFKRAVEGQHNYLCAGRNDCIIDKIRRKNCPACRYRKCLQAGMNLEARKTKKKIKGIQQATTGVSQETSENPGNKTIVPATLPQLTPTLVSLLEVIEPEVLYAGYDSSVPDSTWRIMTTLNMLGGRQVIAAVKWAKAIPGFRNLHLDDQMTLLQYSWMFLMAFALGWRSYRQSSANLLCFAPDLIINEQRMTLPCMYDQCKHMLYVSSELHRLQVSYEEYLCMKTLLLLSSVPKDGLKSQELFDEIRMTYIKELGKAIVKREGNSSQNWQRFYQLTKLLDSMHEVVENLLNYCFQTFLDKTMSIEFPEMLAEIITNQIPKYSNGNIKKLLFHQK

As to `C[N+](C)(CCOc1ccccc1)Cc1cccs1`, the Potency result in test [1], in test [2], in [3], in test [4], in test [5] and in [15] was “inactive” in each case. For the same compound, the result in test [6], in [7], in test [8], in test [9], in test [10] and in [11] was inactive. The compound was classed as inactive in test [12], in test [13] and in test [14].

With `NO`, the Potency result in test [1], in [3] and in test [4] was “inactive” in each case. Besides, the compound was classed as inactive in test [16], in test [6], in test [7], in test [17], in test [9] and in test [10]. The outcome in test [18], in test [11], in test [12], in [14] and in [19] was inactive. Moreover, the Potency in test [5] is 55.5 µM (active).

For the compound `CO[Si](C)(OC)c1ccccc1`, the Potency result in test [1], in [2], in test [3], in test [4] and in test [15] was “inactive” throughout. Besides, the call in test [6], in test [7], in test [17], in test [9], in [10] and in [18] was inactive. In addition, the outcome in test [11], in [12], in test [13], in test [14] and in test [19] was inactive.

For the compound `CCCn1cc[n+](C)c1C`, the Potency result in test [1], in test [2], in test [3] and in [4] was “inactive” throughout. Moreover, the compound was classed as inactive in [6], in test [7], in [8], in test [17], in [9] and in test [10]. Also, the call in test [18], in test [11], in [12], in test [14] and in [19] was inactive.

For `O=[N+]([O-])c1ccc(/C=N\O)o1`, the Potency entry in test [1], in [2], in test [3], in [4], in [15] and in test [20] was “inactive” each time. The call in test [6], in [7], in test [8], in test [17], in test [9] and in [10] was inactive. For the same compound, the result in [18], in [11], in test [12], in test [13] and in [14] was inactive.

For `[K+]`, the Potency result in test [1], in [2], in test [3], in test [4] and in test [20] was “inactive” each time. Moreover, the outcome in [6], in [7], in test [8], in [17], in [9] and in test [10] was inactive. The call in test [18], in test [11], in [12], in test [14] and in [19] was inactive.

Consider `CC1=NN(c2cc(S(=O)(=O)O)ccc2Cl)C(=O)C1N=Nc1ccccc1` (configuration not stated), for which the Potency entry in test [1], in [2], in test [3], in [15] and in test [20] was “inactive” in each case. Besides, the result in [6], in test [7], in [8], in test [17], in test [9] and in [10] was inactive. The outcome in test [18], in test [11], in test [12], in test [13], in test [14] and in [19] was inactive.

As to `CCCCOCCOC(=O)COc1cc(Cl)c(Cl)cc1Cl`, the Potency entry in test [1], in test [2], in test [3], in [4], in test [15] and in [20] was “inactive” throughout. Also, the result in test [6], in [7], in test [8], in test [17], in [9] and in test [10] was inactive. Besides, the compound was classed as inactive in [18], in test [11], in test [13] and in test [14].

For the compound `CCCCCCCCCCCCCCC(=O)O`, the Potency entry in [1], in test [2], in [3] and in test [5] was “inactive” in each case. For the same compound, the compound was called inactive in test [16], in [6], in test [7], in test [17], in [9] and in test [10]. For the same compound, the outcome in [11], in test [12], in [13], in test [14] and in test [19] was inactive.

Consider `CCOC(=O)COc1cc(-n2ncc(C(F)(F)F)c(C)c2=O)c(F)cc1Cl`, for which the Potency result in [1], in test [2], in test [3], in [4], in test [15] and in [20] was “inactive” in each case. The call in [6], in test [7], in test [8], in test [17], in [9] and in [10] was inactive. For the same compound, the compound was called inactive in test [18], in test [11], in test [13], in test [14] and in test [19].

`CCN(CC#N)c1cccc(C)c1`: the Potency result in test [1], in test [2] and in test [3] was “inactive” in each case. The compound was called inactive in [16], in test [6], in test [7], in test [17], in test [9] and in test [10]. Moreover, the result in [18], in test [11], in [12], in test [13], in [14] and in test [19] was inactive.

Regarding `CC(C)[C@H]1CC[C@@H](C)CC1=O`, the Potency result in [1], in test [3] and in test [4] was “inactive” throughout. Further, the call in [16], in [6], in [7], in test [8], in [17] and in test [9] was inactive. Further, the compound was called inactive in test [10], in [18], in test [11], in test [12], in test [13] and in test [14]. The compound was called inactive in test [19].

`CC1=NS(=O)(=O)c2cc(Cl)ccc2N1`: the Potency result in test [1], in [2], in test [3], in [4], in test [5] and in test [20] was “inactive” throughout. For the same compound, the result in test [6], in test [7], in test [8], in test [9], in [10] and in [11] was inactive. For the same compound, the result in [12], in test [14] and in test [19] was inactive.

With `CC(=O)c1ccc2ccccc2c1`, the Potency entry in test [1], in test [2], in test [3], in test [4] and in test [15] was “inactive” each time. Further, the compound was classed as inactive in test [6], in test [7], in test [8], in test [9], in [10] and in test [11]. Moreover, the compound was classed as inactive in test [12], in test [13], in test [14] and in test [19].

As to `CN1CCN(c2cc3c(nn2)Oc2ccccc2N3C)CC1`, the Potency entry in [1], in test [3], in test [4] and in [5] was “inactive” throughout. In addition, the compound was classed as inactive in test [16], in test [6], in test [7], in test [8], in [17] and in [9]. The call in test [10], in [18], in [11], in test [12], in test [13] and in test [14] was inactive. The compound was classed as inactive in test [19].

The values are drawn from PubChem BioAssay (Tox21).
